Assay results taken from PubChem BioAssay (NCATS).
Records with an inconclusive call do not appear. Entries that show only a call come without a potency. Active and inactive are the calls of the source. Unless noted, calls come from the whole dose curve; as a rule, active = well fitted curve in the direction sought with a large enough effect; inconclusive = small, poorly fitted or top-dose-only effect, or another doubt; inactive = no such curve, though single readings can be large; an effect the other way counts as inactive or inconclusive.

Legend:
[1] = molecular target: D(1A) dopamine receptor (Homo sapiens) (UniProt P21728); assay: HTS Assay for Allosteric Agonists of the Human D1 Dopamine Receptor: Primary Screen for Potentiators (AID 488982)
In short: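 Tetracycline-induced HEK293 Trex D1 cells with forced coupling to calcium, loaded with no-wash calcium dye; kinetic fluorescence read 180 s after compound addition for agonism, then a further 180 s after an EC20 dopamine challenge for potentiation.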

[2] = molecular target: D(1A) dopamine receptor (Homo sapiens) (UniProt P21728); assay: HTS Assay for Allosteric Agonists of the Human D1 Dopamine Receptor: Primary Screen for Antagonists (AID 488983);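 note: calcium flux response to an EC80 dopamine challenge measured with no-wash dye; nearly all actives have a fitted effect of over 65% in size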
In short: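 Calcium-flux read-out in inducible HEK293 T-REx cells expressing D1, dye-loaded 30–90 min at room temperature. Kinetic reads: 180 s after compound (agonist phase), then 180 s after an EC80 dopamine challenge.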

[3] = Validation screen for small molecules that induce genotoxicity in human embryonic kidney (HEK293T) cells expressing luciferase-tagged ELG1 (AID 493106)
In short: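 ELG1-luciferase reporter readout (ONE-Glo, 30 min, room temperature) after 16 hr compound treatment at 37 °C of HEK293T cells at 2,000 per well. Rising luminescence flags genotoxic stress.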

[4] = molecular target: ATPase family AAA domain-containing protein 5 (Homo sapiens) (UniProt Q96QE3); assay: Validation screen for small molecules that inhibit ELG1-dependent DNA repair in human embryonic kidney (HEK293T) cells expressing luciferase-tagged ELG1 (AID 493107);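 note: series mostly up to about 46 µM; inhibitors lower the ELG1-luciferase luminescence signal; nearly all actives have a fitted effect of over 70% in size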
In short: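 Luciferase read-out, ONE-Glo, 30 min at room temperature, follows 16 h co-exposure at 37 C of compound and the DNA-damaging agent 5-fluorouridine. Cells: HEK293T with ELG1-luciferase fusion, 2,000 per well, DMSO as vehicle.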

[5] = molecular target: Thyrotropin-releasing hormone receptor (Homo sapiens) (UniProt P34981); assay: qHTS for Small Molecule Agonists and Allosteric Enhancers of Human TRH Receptor: Validation Screen for Agonists (AID 493127;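 active = calcium activation more than 3 SD above the typical response in the agonist read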;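 note: intracellular calcium rise by fluo-8 fluorescence before TRH EC20 addition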); conditions: TRH receptor agonist cell assay; at 2 µM; stronger effect = higher value
In short: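 Compound-evoked intracellular calcium release in fluo-8-loaded TRHR cells, read kinetically on FDSS (Ex 480/Em 530, 1 s/cycle) after 23 nL pintool transfer. Agonist phase preceded 10 nM TRH EC20 addition.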

[6] = Nrf2 qHTS screen for inhibitors: Validation (AID 493153; active = well fitted inhibition curve with a large enough effect in the main read-out, with a control signal flat, not every such curve was filed as active); conditions: viability change: measured here: cytotoxicity max response
In short: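 Concentration-response on A549 ARE_Fluc reporter cells exposed 18-24 h at 37 C, 5% CO2. Cytotoxicity read first by CellTiter-Fluor fluorescence (Ex 405/Em 525), then Nrf2 inhibition by BugLite luminescence after 15 min.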

[7] = qHTS for Inhibitors of Cell Surface uPA Generation: Validation Assay (AID 493164);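 note: RAW 264.7 macrophage cells exposed to compound for 18 h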
In short: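 ATP-Lite luminescence read-out: ATP remains high when uPA activity-dependent LF translocation into the cytoplasm is blocked. RAW 264.7 cells, 18 h compound exposure at 37 C; 7-point titration, 2.45 nM to 38.3 uM final.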

[8] = molecular target: Galactokinase (Homo sapiens) (UniProt P51570); assay: qHTS Validation Assay for Inhibitors of Human Galactokinase (GALK) (AID 493189)
In short: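 GALK (5 nM) with 35 uM ATP and 100 uM galactose in HEPES pH 8.0 with MgCl2, NaCl, DTT and BSA. Reaction ran 1 h at room temperature. Residual ATP read by Kinase-Glo Plus luminescence.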

[9] = Validation screen for small molecules that induce DNA re-replication in SW480 colon adenocarcinoma cells (AID 504364)
In short: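 Image-based DNA content read-out: Hoechst stain 40 min, total nuclear fluorescence intensity (ex 405 nm, em 500-530 nm) after 48 h compound exposure of 250 SW480 cells/well at 37 C, 5% CO2, versus DMSO vehicle.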

[10] = molecular target: Peptidyl-prolyl cis-trans isomerase NIMA-interacting 1 (Homo sapiens) (UniProt Q13526); assay: qHTS Validation Assay to Find Inhibitors of Pin1 (AID 504536; active = well fitted inhibition curve with a large enough effect in the polarisation, with a control signal flat, not every such curve was filed as active; the % refers to the polarisation)
In short: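 Fluorescence polarization competition: compounds (titration) displace HiFluor-488-labeled Pin1-1b peptide from Pin1 (0.3 uM final) in pH 7.5 HEPES buffer with DTT, 10 min at room temperature; %Activity normalized to no-enzyme wells, curves fitted.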

[11] = molecular target: Phosphoglycerate kinase, glycosomal (Trypanosoma brucei brucei) (UniProt P07378); assay: qHTS Validation Assay to Find Inhibitors of Phosphoglycerate Kinase (AID 504547)
In short: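 Compounds are pinned into the substrate/PGK mixture, and GAPDH (100nM final) is added to start the reaction by producing 1,3-BPG. After 60 minutes at room temperature, Kinase-Glo Plus is added and luminescence is measured 10 minutes later.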

[12] = molecular target: phosphoglycerate mutase (Leishmania major) (UniProt Q4Q090); assay: qHTS Validation Assay to Find Inhibitors of Phosphoglycerate Mutase (AID 504548);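 note: end-point luminescence from Kinase-GloPlus after the PGAM reaction; series mostly up to about 58 µM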
In short: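 Inhibition of L. major PGAM was assessed by Kinase-GloPlus luminescence following a 45-minute room-temperature reaction with enzyme at 1.25nM final.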

[13] = Inducers of the Endoplasmic Reticulum Stress Response (ERSR) in human glioma: Validation (AID 504836)
In short: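 Stably transfected U87-MG glioma cells carrying a GRP78-based luciferase sensor; 16 h compound incubation. Luminescence end-point read 10 min after Bright-Glo addition at room temperature.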

[14] = molecular target: Ubiquitin carboxyl-terminal hydrolase 1 (Homo sapiens) (UniProt O94782); assay: Inhibitors of USP1/UAF1: Pilot qHTS (AID 504865);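 note: rhodamine fluorescence freed from ubiquitin-rhodamine substrate followed over time; top concentration of the series differs between compounds; nearly all actives have a fitted effect of over 35% in size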
In short: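 USP1/UAF1 complex at 1 nM preincubated 15 min at room temperature with compound, then Ub-Rho substrate added at 150 nM final. Fluorescence (480/540 nm) read kinetically in 50 mM HEPES pH 7.8, 0.5 mM EDTA, 1 mM TCEP, 0.1 mg/ml BSA, 0.01% Tween-20.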

[15] = qHTS for Inhibitors of ATXN expression: Validation of Cytotoxic Assay (AID 588349)
In short: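 Cytotoxicity counter-screen: ATP-based luminescent viability (CellTiter Glo) after 72 hr exposure of HEK293 cells to a compound titration at 37 degrees C.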

[16] = qHTS for Inhibitors of ATXN expression: Validation (AID 588378); note: series mostly up to about 57 µM; nearly all actives have a fitted effect of over 75% in size
In short: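 HEK293 cells carrying ATXN2-firefly luciferase reporter, treated with compound 24 h at 37 °C. Viability read first by CellTiter-Fluor (405/525 nm), then reporter expression by Bright-Glo luminescence; controls were a known ATXN2 expression inhibitor and a luciferase inhibitor.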

[17] = molecular target: DNA dC->dU-editing enzyme APOBEC-3G (Homo sapiens) (UniProt Q9HC16); assay: qHTS for inhibitors of Vif-A3G interactions: Validation (AID 588379)
In short: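 Yellow fluorescence (Ex 488, Em 500-530) of Vif-coexpressing HeLa A3G-eYFP cells, scanned by Acumen cytometer, reports blocked A3G degradation. Cells plated at 700/well overnight at 37 deg C before compound addition, then a further overnight compound incubation at 37 deg C.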

[18] = molecular target: ATP-dependent 6-phosphofructokinase (Trypanosoma brucei brucei) (UniProt O15648); assay: qHTS Assay to Find Inhibitors of T. brucei phosphofructokinase: hit validation (AID 492961);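 note: luminescence reports ADP formed as PFK phosphorylates fructose-6-phosphate with ATP; series mostly up to about 51 µM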
In short: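 Inhibition of parasite PFK is measured as reduced ADP formation, quantified via luciferase after ATP depletion. Assay used 0.1 mM ATP, 0.5 mM F6P, 1.25 nM enzyme, 45 min incubation.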

Chain of Galactokinase (Homo sapiens) (P51570 whole entry, looked up): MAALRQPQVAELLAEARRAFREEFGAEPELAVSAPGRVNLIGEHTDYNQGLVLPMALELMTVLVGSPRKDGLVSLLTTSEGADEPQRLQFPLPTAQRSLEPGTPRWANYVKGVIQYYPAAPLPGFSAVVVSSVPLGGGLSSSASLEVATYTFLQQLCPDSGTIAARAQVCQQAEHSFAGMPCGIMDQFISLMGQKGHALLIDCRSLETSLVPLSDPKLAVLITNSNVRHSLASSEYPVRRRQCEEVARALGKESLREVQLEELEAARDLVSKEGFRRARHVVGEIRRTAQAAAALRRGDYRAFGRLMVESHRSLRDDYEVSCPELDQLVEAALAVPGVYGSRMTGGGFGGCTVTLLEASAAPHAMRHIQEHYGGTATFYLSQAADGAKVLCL
Chain of D(1A) dopamine receptor (Homo sapiens) (P21728 whole entry, looked up): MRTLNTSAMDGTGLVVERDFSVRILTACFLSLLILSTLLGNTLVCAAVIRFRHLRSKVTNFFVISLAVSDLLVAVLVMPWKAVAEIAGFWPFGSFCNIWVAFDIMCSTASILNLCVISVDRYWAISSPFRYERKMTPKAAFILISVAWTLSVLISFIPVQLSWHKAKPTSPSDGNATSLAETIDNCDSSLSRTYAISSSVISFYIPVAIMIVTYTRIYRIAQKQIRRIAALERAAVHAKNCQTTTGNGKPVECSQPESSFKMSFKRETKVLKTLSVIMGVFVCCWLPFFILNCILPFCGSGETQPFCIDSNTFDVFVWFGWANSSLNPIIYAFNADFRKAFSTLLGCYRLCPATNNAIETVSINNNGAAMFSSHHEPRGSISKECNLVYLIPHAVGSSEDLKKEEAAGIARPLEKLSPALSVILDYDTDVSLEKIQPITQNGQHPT
Chain of Peptidyl-prolyl cis-trans isomerase NIMA-interacting 1 (Homo sapiens) (Q13526 whole entry, looked up): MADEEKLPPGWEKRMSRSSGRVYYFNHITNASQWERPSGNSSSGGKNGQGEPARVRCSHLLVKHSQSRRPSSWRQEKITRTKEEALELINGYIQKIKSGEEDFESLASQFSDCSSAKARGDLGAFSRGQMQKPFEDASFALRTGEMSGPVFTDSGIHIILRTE
Chain of ATPase family AAA domain-containing protein 5 (Homo sapiens) (Q96QE3 whole entry, looked up, the tested form may be a part): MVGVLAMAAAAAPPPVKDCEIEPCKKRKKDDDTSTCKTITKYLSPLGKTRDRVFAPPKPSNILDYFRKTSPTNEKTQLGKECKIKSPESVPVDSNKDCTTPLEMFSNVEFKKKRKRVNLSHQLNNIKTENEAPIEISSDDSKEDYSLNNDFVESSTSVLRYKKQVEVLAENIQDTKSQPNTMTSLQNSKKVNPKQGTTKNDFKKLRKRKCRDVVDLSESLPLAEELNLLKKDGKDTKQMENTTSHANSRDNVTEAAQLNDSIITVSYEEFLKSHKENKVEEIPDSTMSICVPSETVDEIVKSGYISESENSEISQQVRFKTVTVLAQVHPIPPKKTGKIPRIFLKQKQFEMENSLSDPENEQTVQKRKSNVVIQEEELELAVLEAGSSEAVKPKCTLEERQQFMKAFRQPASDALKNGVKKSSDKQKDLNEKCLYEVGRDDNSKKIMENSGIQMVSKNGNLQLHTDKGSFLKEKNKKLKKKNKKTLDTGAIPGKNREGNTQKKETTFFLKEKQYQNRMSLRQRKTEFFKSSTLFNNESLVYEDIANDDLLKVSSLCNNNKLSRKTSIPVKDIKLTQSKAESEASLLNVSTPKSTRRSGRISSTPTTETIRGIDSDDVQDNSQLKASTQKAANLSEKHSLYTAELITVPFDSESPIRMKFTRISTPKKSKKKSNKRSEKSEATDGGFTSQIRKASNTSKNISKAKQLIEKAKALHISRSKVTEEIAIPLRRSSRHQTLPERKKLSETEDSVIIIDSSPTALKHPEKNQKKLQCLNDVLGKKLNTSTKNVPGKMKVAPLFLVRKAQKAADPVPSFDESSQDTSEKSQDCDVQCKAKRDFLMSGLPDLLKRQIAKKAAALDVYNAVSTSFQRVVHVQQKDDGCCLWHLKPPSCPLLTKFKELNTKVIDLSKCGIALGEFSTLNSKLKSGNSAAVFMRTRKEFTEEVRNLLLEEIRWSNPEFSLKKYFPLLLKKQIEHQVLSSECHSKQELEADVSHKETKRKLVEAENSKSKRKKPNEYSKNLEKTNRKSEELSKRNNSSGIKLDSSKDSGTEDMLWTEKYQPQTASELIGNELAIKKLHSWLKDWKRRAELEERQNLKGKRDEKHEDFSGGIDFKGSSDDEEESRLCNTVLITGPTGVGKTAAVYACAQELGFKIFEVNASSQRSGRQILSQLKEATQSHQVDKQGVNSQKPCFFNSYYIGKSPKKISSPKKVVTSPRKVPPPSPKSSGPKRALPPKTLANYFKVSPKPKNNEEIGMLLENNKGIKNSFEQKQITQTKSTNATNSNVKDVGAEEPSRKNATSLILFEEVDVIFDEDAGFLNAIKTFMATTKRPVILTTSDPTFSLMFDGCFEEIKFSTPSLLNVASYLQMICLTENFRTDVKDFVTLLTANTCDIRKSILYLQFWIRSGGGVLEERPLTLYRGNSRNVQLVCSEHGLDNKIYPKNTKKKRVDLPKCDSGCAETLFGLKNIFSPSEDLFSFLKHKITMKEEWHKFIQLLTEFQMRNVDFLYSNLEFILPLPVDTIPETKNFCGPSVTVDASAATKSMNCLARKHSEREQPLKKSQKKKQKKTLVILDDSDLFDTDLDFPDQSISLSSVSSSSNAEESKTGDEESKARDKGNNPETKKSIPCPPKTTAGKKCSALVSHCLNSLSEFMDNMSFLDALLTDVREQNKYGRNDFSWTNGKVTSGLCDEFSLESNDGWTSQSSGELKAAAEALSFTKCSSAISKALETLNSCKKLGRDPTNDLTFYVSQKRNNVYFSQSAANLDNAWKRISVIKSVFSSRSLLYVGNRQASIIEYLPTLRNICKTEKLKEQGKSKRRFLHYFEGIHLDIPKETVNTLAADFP
Chain of phosphoglycerate mutase (Leishmania major) (Q4Q090 1-553): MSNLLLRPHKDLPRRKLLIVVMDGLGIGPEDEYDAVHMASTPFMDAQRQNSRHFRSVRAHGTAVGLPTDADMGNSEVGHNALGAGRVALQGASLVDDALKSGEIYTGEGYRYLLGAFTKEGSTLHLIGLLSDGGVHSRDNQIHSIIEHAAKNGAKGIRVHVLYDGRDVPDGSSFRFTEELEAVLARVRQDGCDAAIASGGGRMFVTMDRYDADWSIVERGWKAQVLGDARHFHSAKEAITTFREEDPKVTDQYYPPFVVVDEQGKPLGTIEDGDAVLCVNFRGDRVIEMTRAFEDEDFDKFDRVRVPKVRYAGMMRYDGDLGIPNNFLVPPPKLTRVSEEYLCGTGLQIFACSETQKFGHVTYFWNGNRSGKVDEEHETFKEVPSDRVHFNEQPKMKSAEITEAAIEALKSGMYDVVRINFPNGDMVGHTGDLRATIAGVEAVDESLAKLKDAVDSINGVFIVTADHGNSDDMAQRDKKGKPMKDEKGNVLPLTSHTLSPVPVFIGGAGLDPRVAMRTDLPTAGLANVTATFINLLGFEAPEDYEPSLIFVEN
Chain of DNA dC->dU-editing enzyme APOBEC-3G (Homo sapiens) (Q9HC16 whole entry, looked up): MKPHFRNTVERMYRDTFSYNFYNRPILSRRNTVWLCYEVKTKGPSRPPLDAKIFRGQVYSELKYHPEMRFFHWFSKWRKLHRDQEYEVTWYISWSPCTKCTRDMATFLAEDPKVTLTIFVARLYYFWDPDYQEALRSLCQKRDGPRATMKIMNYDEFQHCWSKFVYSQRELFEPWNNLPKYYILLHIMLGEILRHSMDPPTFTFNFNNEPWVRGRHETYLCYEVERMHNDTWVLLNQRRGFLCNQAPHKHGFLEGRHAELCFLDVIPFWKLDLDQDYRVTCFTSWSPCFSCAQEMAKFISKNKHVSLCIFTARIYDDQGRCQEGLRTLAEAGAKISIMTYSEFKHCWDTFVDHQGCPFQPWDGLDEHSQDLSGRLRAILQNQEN
Chain of Ubiquitin carboxyl-terminal hydrolase 1 (Homo sapiens) (O94782 whole entry, looked up): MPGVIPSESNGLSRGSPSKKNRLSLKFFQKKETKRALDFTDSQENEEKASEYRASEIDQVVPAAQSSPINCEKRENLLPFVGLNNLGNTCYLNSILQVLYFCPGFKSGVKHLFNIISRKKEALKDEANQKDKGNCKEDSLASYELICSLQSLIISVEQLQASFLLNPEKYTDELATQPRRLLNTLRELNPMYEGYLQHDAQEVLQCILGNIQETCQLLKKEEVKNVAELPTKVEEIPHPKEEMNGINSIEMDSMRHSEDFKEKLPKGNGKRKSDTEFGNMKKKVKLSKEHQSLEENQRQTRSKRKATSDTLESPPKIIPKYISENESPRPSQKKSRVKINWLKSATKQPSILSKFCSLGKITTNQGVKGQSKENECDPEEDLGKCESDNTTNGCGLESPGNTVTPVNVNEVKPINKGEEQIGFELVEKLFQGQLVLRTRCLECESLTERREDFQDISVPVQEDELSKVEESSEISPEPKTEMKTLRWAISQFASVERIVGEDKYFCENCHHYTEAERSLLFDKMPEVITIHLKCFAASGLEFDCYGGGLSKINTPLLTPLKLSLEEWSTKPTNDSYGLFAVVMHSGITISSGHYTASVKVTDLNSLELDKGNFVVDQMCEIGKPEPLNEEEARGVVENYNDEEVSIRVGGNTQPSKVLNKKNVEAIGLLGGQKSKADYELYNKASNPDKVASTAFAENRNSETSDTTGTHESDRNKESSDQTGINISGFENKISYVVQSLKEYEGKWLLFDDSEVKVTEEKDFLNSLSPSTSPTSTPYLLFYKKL
Chain of Thyrotropin-releasing hormone receptor (Homo sapiens) (P34981 whole entry, looked up): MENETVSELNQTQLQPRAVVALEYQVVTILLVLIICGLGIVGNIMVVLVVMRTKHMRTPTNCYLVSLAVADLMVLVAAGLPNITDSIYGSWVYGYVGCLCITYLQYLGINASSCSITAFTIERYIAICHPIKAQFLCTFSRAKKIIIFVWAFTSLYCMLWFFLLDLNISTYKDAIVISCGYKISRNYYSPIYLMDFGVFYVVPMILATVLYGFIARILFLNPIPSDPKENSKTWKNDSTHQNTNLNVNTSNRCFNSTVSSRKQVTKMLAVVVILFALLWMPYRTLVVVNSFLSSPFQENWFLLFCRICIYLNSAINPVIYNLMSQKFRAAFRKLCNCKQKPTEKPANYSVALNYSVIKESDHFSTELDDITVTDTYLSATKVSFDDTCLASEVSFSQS

SMILES | outcome [1] | Potency [2] | outcome [3] | Potency [4] | activation [5] | outcome [6] | viability change [6] | outcome [7] | outcome [8] | outcome [9] | outcome [10] | outcome [11] | outcome [12] | Potency [13] | Potency [14] | outcome [15] | Potency [16] | outcome [17] | Potency [18]
NCCc1c[nH]c2ccc(O)cc12 | inactive | inactive | inactive | inactive | 1.44% (inactive) | inactive | 0.321% | inactive | inactive | inactive | inactive | inactive | inactive | inactive | inactive | inactive | inactive | inactive | –
CNCCc1c[nH]c2ccc(O)cc12 | inactive | inactive | inactive | inactive | 1.06% (inactive) | inactive | 1.11% | inactive | inactive | inactive | inactive | inactive | inactive | inactive | – | inactive | inactive | inactive | –
NC(=O)CN1CC(O)CC1=O (stereo not given) | inactive | inactive | inactive | inactive | 1.25% (inactive) | inactive | 1.59% | inactive | inactive | inactive | inactive | inactive | inactive | inactive | – | inactive | inactive | – | inactive
c1ccc(C2(c3ccccc3)CC2C2=NCCN2)cc1 (stereo not given) | inactive | inactive | inactive | inactive | – | inactive | -1.31% | inactive | – | – | inactive | inactive | inactive | inactive | inactive | inactive | – | – | inactive
NC(=NCCC[C@H](N)C(=O)O)N[N+](=O)[O-] | inactive | inactive | inactive | inactive | 0.625% (inactive) | inactive | 3.87% | inactive | inactive | inactive | inactive | inactive | inactive | inactive | inactive | inactive | inactive | inactive | –
NC(N)=NOCCC(N)C(=O)O (stereo not given) | inactive | inactive | inactive | inactive | 0.375% (inactive) | inactive | 0.756% | inactive | inactive | inactive | inactive | inactive | inactive | inactive | – | inactive | inactive | – | –
CN1C2CCC1CC(OC(=O)c1cc(Cl)cc(Cl)c1)C2 (stereo not given) | inactive | inactive | inactive | inactive | 3.5% (inactive) | inactive | 1.01% | inactive | inactive | inactive | inactive | inactive | inactive | inactive | – | inactive | – | – | –
